Only some compounds are listed: those with a hit (about 14% of all), similar ones and a draw of the others.
LmPK inhibitor = LmPK (Leishmania mexicana) enzyme inhibition. actives 0.37% (n = 290,000). Q27686. Potency, µM (doses to about 57.5 µM), without a hit: top-dose activity change, negative = inhibition, hits mostly inhibitors. purified LmPK, Kinase-Glo ATP luminescence, 1 h; also: potency is read from the fitted curve at half-maximal effect; % is scaled to controls: 0 for no effect and ±100 for the full control effect
Target sequence (Q27686 whole entry, looked up): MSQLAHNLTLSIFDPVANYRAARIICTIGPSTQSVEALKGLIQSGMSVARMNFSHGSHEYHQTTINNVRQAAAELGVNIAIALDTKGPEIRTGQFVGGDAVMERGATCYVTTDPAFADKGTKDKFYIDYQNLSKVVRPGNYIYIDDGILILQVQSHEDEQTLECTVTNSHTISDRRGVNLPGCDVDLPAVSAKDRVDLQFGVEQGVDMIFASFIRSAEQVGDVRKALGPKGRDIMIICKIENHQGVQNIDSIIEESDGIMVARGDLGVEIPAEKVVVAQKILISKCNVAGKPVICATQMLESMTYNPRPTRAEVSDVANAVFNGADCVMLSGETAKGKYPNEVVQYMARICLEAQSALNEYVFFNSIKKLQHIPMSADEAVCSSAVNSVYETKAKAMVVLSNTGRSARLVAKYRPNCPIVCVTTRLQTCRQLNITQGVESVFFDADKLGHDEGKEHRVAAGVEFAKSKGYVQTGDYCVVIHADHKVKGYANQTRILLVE
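Purified LmPK (0.1 nM) with 0.5 mM PEP and 0.1 mM ADP in imidazole buffer pH 7.2 with MgCl2/KCl, 1 h at room temperature. ATP formed was read by luciferase luminescence and normalized to no-enzyme and uninhibited controls.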
NS1 function inh = blocks influenza NS1 protein function; AID 2326; Potency, µM (titrated, usually from 46.1 µM), for inactives: top-dose activity, positive = more growth; actives 0.4% (n = 270,000); calls by dose curve; also: potency is read from the fitted curve at half-maximal effect; actives are rising curves; nearly all actives have a fitted effect of over 50% in size
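In this qHTS, NS1 from influenza A is expressed in budding yeast, where it slows growth. Cells are switched from glucose to 2% galactose medium (pH 6.0, -URA), treated with compound, and growth recovery is read at OD600.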
Shiga inhibitor = Shiga toxin inhibition | actives 9.2% (n = 290,000) | inhibition, % at 38.7 µM | Vero cells, Shiga toxin protein synthesis inhibition reporter; in the data active = inhibition mostly above about 28%, no sharp cut-off; inactive = mostly below about 43%; also: 0% is about no effect
CHX counter = counter-screen hit for Shiga toxin inhibitors, cycloheximide; cell reporter, cycloheximide protein synthesis inhibition counterscreen; max response, %; actives 12% (n = 300,000); AID 2314; in the data active = max response mostly above about 13%, no sharp cut-off; inactive = mostly below about 14%; also: read at 38.3 µM for the half of the compounds with a filed dose; 0% is about no effect
Giardia FBPA inh = inhibitors of Giardia lamblia fructose-1,6-bisphosphate aldolase. Potency, µM (doses to about 59.6 µM), without a hit: at the top dose activity, negative = inhibition, actives largely listed as inhibitors. purified Giardia FBPA. AID 2451. actives 0.71% (n = 290,000). A8B2U2; also: potency is read from the fitted curve at half-maximal effect; % is scaled to controls: 0 for no effect and ±100 for the full control effect; nearly all actives have a fitted effect of over 55% in size
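Giardia FBPA (40 nM reagent) was preincubated 10 min at RT with compound (up to 57.5 uM final), then substrate plus GAPDH/TPI/NAD/arsenate coupling system with diaphorase/resazurin was added; resorufin fluorescence (525/598 nm) was read after 20 min.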
Starred values were filed as active, the others as inactive; i = inactive; u = inconclusive; x = no result given; [ ] = another dose, or the depositor's remark. Unless noted, calls follow the shape of the dose curve; as a rule, active = well fitted curve in the direction sought with a large enough effect; inconclusive = small, poorly fitted or top-dose-only effect, or another doubt; inactive = no such curve, though single readings can be large; an effect the other way counts as inactive or inconclusive.

SMILES	LmPK inhibitor	NS1 function inh	Shiga inhibitor	CHX counter	Giardia FBPA inh
c1cncc(-c2nnc(SCc3cccc4ccccc34)o2)c1	1.4%	-87.0%	-8.5	-2.9	-3.8%
COc1ccc(-c2cn3nc(SCC(=O)NCC4CCCO4)ccc3n2)cc1 (stereo unspecified)	-14.7%	-4.0%	61.3*	26.2*	x
O=C(Nc1ccc2nc[nH]c2c1)c1ccco1	-13.9%	0.1%	71.1*	29.7*	-6.1%
N#C[C@H](C(=O)O)C(c1c(Cl)cccc1Cl)[C@H](C#N)C(=O)O	x	5.9%	x	x	x
CCCCc1nc2cc(C(=O)N3CCN(c4cnccn4)CC3)ccc2o1	-1.9%	1.4%	11.5	11.5	12.1%
Cc1cccc(NC(=O)c2ccc(COc3ccc4ccccc4c3)o2)n1	4.8%	0.2%	10.6	14.0	-10.7%
O=C(Nc1nccs1)c1ccc(COc2ccccc2Cl)o1	8.5%[11.5 µM]	x	80.6*	60.3*	-5.9%
CC(C)c1ccc(N=c2c([N+](=O)[O-])nn(-c3ccc4c(c3)OCCO4)n2O)cc1	5.3%	6.6%	16.8	14.1*	-13.9%
CC(=O)c1ccc2c(c1)Nc1ccccc1S2	-13.1%	1.3%	24.4	11.2	0.9%
Cc1ccc(N/C=C/C(=O)c2cccs2)cc1	15.8µM*	x	17.0	24.1	-10.6%
O=C(COc1ccc(Cl)cc1Cl)N1CCCCCC1	8.3%	-9.3%	21.8	27.9	6.1%
NCCCC[C@H](NC(=O)[C@H](CCCN=C(N)N)NC(=O)[C@H](CO)NC(=O)[C@H](CCCN=C(N)N)NC(=O)[C@@H](N)Cc1ccc(O)cc1)C(=O)N[C@@H](Cc1ccc(O)cc1)C(=O)N[C@@H](CO)C(=O)N[C@@H](CO)C(=O)N[C@@H](Cc1c[nH]c2ccccc12)C(=O)N[C@@H](Cc1ccc(O)cc1)C(=O)O	x	x	-6.2	-0.8	-3.5%
COc1cccc(-c2ccc(SCc3ccccn3)nn2)c1	14.1µM*	x	77.3*	41.9*	-8.3%
O=C(Nc1cccc(S(=O)(=O)N2CCOCC2)c1)c1ccc2ccccc2n1	0.3%	4.2%	33.7	30.0*	-14.1%
Cc1ccc(NC(=O)C(=O)NCC2CCCO2)cc1 (stereo unspecified)	-5.4%	0.6%	101.4*	57.6*	0.3%
CCc1ccc(NC(=O)C(CC)Sc2nc3ccsc3c(=O)n2CCC(=O)O)cc1 (stereo unspecified)	1.6%	14.3%	-4.5	-0.9	x
Cc1ccc(C(=O)Nc2nc(C(C)(C)C)cs2)s1	4.2%	-83.0%	157.8*	56.5*	-11.7%
CCOc1cccc(/C=N/N=C/c2cccc(OCC)c2O)c1O	-7.5%	0.3%	69.5	15.2	-3.3%
Cn1ncc(Cl)c1C(=O)Nc1sc2c(c1C(N)=O)CCC2	0.7%	-6.3%	-2.2	0.4	-0.5%
O=C(Nc1ncccc1O)c1ccc(Oc2ccccc2)cc1	2.1%	-100.5%	70.7*	52.4*	3.4%
O=C(NC1CC1)C1CC(=O)N(c2cccc(Cl)c2)C1 (stereo unspecified)	-9.6%	27.6%	-8.6	2.7	x
O=C(N/N=C1/CC2C=CCC12)c1ccco1 (stereo unspecified)	-3.6%	6.7%	81.0*	72.4*	-2.1%
O=C(/C=C/Nc1ccc(F)cc1F)c1cccs1	8.91µM*	-10.7%	48.7*	46.3*	-13.6%
COc1ccc(NC(=O)CCNC(=O)c2ccco2)cc1Cl	3.5%	-5.3%	-6.4	-2.5	-3.9%
CCOC(=O)c1c(C)[nH]c(C2=NNC(=Nc3ccccc3)SC2)c1C	1.4%	18.2%	29.6*	20.5*	u
SMILES	LmPK inhibitor	NS1 function inh	Shiga inhibitor	CHX counter	Giardia FBPA inh
Nc1nc2c(s1)CCc1ccccc1-2	-1.7%	-66.5%	37.9*	20.9*	-19.6%
O=C(Cc1ccc(-n2cccc2)cc1)NC1CCCCC1	0.7%	-6.0%	-25.1	1.6	5.3%
CCCCC(=O)Oc1c(S(=O)(=O)c2ccc(C)cc2)c(C)nn1C(C)(C)C	5.2%	6.7%	-5.5	-2.9	6.4%
O=C(Oc1ccccc1)N1CCN(c2ccc(F)cc2)CC1	2.1%	-17.3%	23.1	6.8	0.2%
CC(=O)Nc1cccc(OCCCNS(=O)(=O)c2ccc(C#N)cc2)c1	-3.5%	4.0%	-18.1	-2.4	x
S=c1nccc(-c2ccc3c(c2)CCO3)[nH]1	0.6%	15.1%	-7.0	-2.7	-13.4%
CNC(=O)c1cc(C(=O)c2ccc(C(F)(F)F)cc2F)c[nH]1	-14.2%	x	21.2	18.7*	4.5%
CCN1CCN(c2nc3c(C)cccn3c(=O)c2/C=C(\C#N)C(=O)NCCOC)CC1	-7.9%	-1.5%	-5.5	1.2	-8.9%
CCCc1cc2c(=O)c(-c3nc4ccccc4s3)c(COCC(=O)O)oc2cc1O	4.8%	x	95.1*	43.4*	-24.8%
COC(=O)c1ccc(CSc2nc(N)cc(N)n2)cc1	-5.2%	-60.1%	53.2*	35.9*	-2.2%
COc1ccc(/C=C(/CC(=O)NCc2ccc(Cl)cc2)c2nc3ccccc3s2)cc1	-1.1%	-18.3%	18.6	19.4*	10.2%
O=C(CCCN1C(=O)c2ccccc2C1=O)Nc1cccc(S(=O)(=O)NC2=NCCC2)c1	-0.7%	3.7%	-6.1	-0.3	3.1%
CCc1ccccc1NC(=O)c1cccc(NC(=O)/C=C/c2ccco2)c1	5.2%	15.0%	105.1*	68.7*	-10.4%
CCc1ccc(CNc2ccc3c(c2)ncn3C(C)(C)C)cc1	-6.6%	-2.3%	93.6*	39.5*	11.1%
C=C1CCN([C@H](C(=O)NCc2ccc(OC)cc2)C(C)C)S(=O)(=O)c2ccccc21	1.9%	10.4%	-2.9	2.9	-3.3%
c1ccc(CCCNc2nnnc3ccccc23)cc1	x	-6.6%	x	x	x
O=C(N/N=C/c1ccccn1)c1ccc([N+](=O)[O-])cc1Cl	-0.3%	6.3%	x	27.9*	13.9%
CC1CCCCC1NC(=O)COC(=O)CNC(=O)c1cccc(F)c1 (stereo unspecified)	10.2%	x	-14.8	-3.7	6.2%
COC(=O)CN1C(=O)C(O)(CC(=O)c2ccc(C)cc2)c2ccccc21 (stereo unspecified)	-0.5%	-6.1%	15.8	-2.8	-4.5%
C[CH2][Hg][S]c1ccccc1C(=O)O	x	x	x	x	12.6µM*
Nc1nc(-c2ccccc2)cn1N	0.1%	-4.4%	27.8	22.7	-14.5%
CCCOc1ccc(-c2c(C(=O)N/N=C/C3CCCCC3)nnn2-c2nonc2N)cc1	5.7%	u	-5.7	-1.9	x
CN=c1scc(C)n1/N=C/c1ccc(O)c(O)c1O	u	10.5%	-15.2	-11.1	3.15µM*
Cc1nc2ccccc2c(=O)n1/N=C/c1ccccc1	-6.5%	-12.2%	33.4	4.1	1.5%
COc1ccccc1/C=C/C(=O)c1ccc(NC(C)=O)cc1	-0.5%	-19.8%	32.2	21.3*	1.2%
SMILES	LmPK inhibitor	NS1 function inh	Shiga inhibitor	CHX counter	Giardia FBPA inh
C/C(=N\N1CCN(C2c3ccccc3-c3ccccc32)CC1)c1cccnc1	-0.8%	u	-14.0	-2.0	x
COc1ccc(C(=O)NC2=Nc3ccccc3N=C(C)C2c2ccccc2)cc1 (stereo unspecified)	-7.3%	-1.4%	189.8*	43.6*	-19.8%
COc1ccc(N2C(=O)/C(=C\c3ccco3)N=C2SCC(=O)NC(C)(C)C)cc1Cl	3.0%	22.0%	25.4	13.4*	-10.8%
O=[N+]([O-])c1cccc(-c2ccc(SCc3ccccn3)nn2)c1	7.3%	x	56.4*	36.5*	-2.5%
O=C(Nc1ccc(N=Nc2ccccc2)cc1)c1ccccc1Cl	5.5%	-9.7%	72.9*	26.6*	4.1%
Cc1ccc(C(=O)c2coc3ccc(O)c(Cl)c23)cc1	0.9%	-87.4%	72.3*	36.3*	u
COc1ccc(Oc2cc(C)c3ccccc3n2)cc1	1.7%	-13.1%	69.1*	34.1	-1.7%
